Consider 70 compounds from PubChem BioAssay AID1259349 (Broad Institute, 2017).

The whole screen tested about 17,000 compounds, of which about 1,100 (6.5%) were called active. This excerpt belongs to a sample that is enriched for actives. Unmarked numbers belong to inactive results.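 The calls were made as follows: active = z-score of -3 or lower, meaning strong loss of probe binding signal; inactive = the rest.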

This experiment deals with Insulin-degrading enzyme (Homo sapiens) (UniProt P14735). As to the kind of experiment: exo-site inhibitors of human IDE, primary screen, biochemical, fluorescence anisotropy, probe displacement (AID 1259349).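 Also: His-tagged human IDE residues 42-1019 made in E. coli with 30 nM FL-6b probe.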 The note with it: purified IDE, FL-6b probe fluorescence polarization; at 20 µM; stronger effect = lower value. (In general: In fluorescence polarisation assays a small probe gives low polarisation when free and higher when bound to something large.)
Insulin-degrading enzyme (Homo sapiens), sequence (P14735 42-1019 limits assumed): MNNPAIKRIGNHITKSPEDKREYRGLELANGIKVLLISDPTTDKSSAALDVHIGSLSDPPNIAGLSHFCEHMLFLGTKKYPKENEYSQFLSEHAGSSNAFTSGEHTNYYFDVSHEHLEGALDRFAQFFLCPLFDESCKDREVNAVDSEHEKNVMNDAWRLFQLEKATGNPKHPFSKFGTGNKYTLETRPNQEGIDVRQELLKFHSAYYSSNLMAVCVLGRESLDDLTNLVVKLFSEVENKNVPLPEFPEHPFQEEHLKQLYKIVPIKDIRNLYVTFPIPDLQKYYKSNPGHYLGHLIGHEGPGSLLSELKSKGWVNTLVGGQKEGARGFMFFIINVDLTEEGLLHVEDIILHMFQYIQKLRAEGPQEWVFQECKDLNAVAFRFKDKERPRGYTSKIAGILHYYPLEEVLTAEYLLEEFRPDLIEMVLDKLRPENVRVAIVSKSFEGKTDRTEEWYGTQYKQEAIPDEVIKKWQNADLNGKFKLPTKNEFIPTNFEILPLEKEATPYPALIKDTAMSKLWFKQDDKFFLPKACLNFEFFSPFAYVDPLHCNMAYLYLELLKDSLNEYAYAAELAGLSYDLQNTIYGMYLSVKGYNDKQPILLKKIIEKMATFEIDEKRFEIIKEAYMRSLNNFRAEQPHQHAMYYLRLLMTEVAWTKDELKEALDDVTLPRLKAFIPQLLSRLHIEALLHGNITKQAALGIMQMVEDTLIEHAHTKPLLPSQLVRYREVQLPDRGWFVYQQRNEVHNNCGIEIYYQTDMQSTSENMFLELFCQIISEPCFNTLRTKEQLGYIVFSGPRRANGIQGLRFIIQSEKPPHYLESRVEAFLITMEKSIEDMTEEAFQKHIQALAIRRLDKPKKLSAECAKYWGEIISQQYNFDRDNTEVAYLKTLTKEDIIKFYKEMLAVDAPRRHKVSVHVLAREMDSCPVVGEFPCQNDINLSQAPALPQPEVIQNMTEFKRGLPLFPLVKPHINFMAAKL
With `O=C(c1ccncc1)N1CC(=O)N2[C@H](CO)[C@@H](c3ccc(-c4cccnc4)cc3)[C@H]2C1`, the z-score is 2.02.

Consider `COc1ccc(C#Cc2ccc([C@@H]3[C@@H](CO)N4CCCCN(C(=O)c5ccncc5)C[C@@H]34)cc2)cc1`, for which the z-score is -0.38.

`CO[C@@H]1CN(C)C(=O)c2cc(NS(=O)(=O)c3cccc(Cl)c3)ccc2OC[C@@H](C)NC[C@@H]1C`: the z-score was -0.0121.

Consider `O=C(C[C@@H]1CC[C@H]2NC[C@H](O)COC[C@@H]2O1)NCCN1CCCCC1`, for which the z-score is 0.878.

`CN(C)C(=O)c1ccc(-c2ccc([C@@H]3[C@H](C#N)N(C(=O)C4CC4)[C@H]3CO)cc2)cc1`: the z-score was -0.273.

Regarding `COc1ccc2c3c([nH]c2c1)[C@H](CO)N(Cc1ccccc1Cl)CC31CN(C(=O)C2CC2)C1`, the z-score is -4.06 (active).

`CC(=O)N(C)C[C@@H]1[C@@H](c2ccc(-c3ccccc3F)cc2)[C@@H](CO)N1C(C)=O`: the z-score was 2.54.

Consider `N#C[C@@H]1[C@@H](c2ccc(/C=C/c3ccccc3)cc2)[C@@H](CO)N1C(=O)C1CC1`, for which the z-score is -0.906.

For `COc1ccc(-c2ccc3c(c2)[C@@H]2[C@@H](CCN2C(=O)c2cccc(F)c2)[C@H](CO)N3)cc1`, the z-score is 1.25.

In the case of `CCCC#Cc1ccc([C@H]2[C@@H](CO)N3C(=O)CN(C(=O)c4ccncc4)C[C@H]23)cc1`, the z-score was 0.281.

In the case of `N#C[C@H]1[C@H](c2ccc(C#Cc3ccc(F)cc3)cc2)[C@@H](CO)N1C(=O)C1CCCC1`, the z-score is 6.39.

Regarding `O=C1CCCCn2nncc2COC[C@@H](Cc2ccccc2)N1`, the z-score is 0.104.

For the compound `OC[C@@H]1[C@H](c2ccc(Br)cc2)[C@@H]2CN(Cc3ccccn3)CCCCN12`, the z-score is 0.871.

Consider `COc1ccccc1NC(=O)N1CCCCN2[C@@H](CO)[C@@H](c3ccc(C#Cc4ccccc4)cc3)[C@@H]2C1`, for which the z-score was -2.86.

For the compound `COc1ccc2c3c([nH]c2c1)[C@H](CO)N(Cc1ccc(F)cc1)CC31CCN(Cc2ccccn2)CC1`, the z-score was -1.44.

With `O=C(c1cccc(F)c1)N1CCCCN2[C@H](CO)[C@H](c3ccc(-c4ccncc4)cc3)[C@H]2C1`, the z-score is 0.501.

With `CCCC#Cc1ccc([C@H]2[C@H]3CN(Cc4cncnc4)CCCCN3[C@H]2CO)cc1`, the z-score is 1.82.

For `CCCNC(=O)N1CC(=O)N2[C@H](C1)[C@@H](c1ccc(C#Cc3ccccc3)cc1)[C@@H]2CO`, the z-score was -4.24 (active).

In the case of `OC[C@@H]1[C@@H](c2ccc(-c3ccccc3F)cc2)[C@@H]2CN(Cc3cncnc3)CCCCN12`, the z-score is -0.419.

Turning to `CC(C)C#Cc1ccc([C@@H]2[C@@H](C#N)N(C(=O)C3CC3)[C@@H]2CO)cc1`, the z-score is 1.34.

Turning to `CN1C(=O)c2cc(NC(=O)Nc3ccccc3Cl)ccc2OC[C@H]2O[C@H](CC(=O)NCCCN3CCOCC3)CC[C@H]21`, the z-score is -1.04.

Take `N#C[C@@H]1[C@H](c2ccccc2-c2ccccc2F)[C@@H](CO)N1C(=O)c1ccccn1`: the z-score was -0.079.

Regarding `N#C[C@@H]1[C@@H](c2ccc(-c3ccccc3F)cc2)[C@@H](CO)N1C(=O)c1ccccn1`, the z-score is -6.83 (active).

As for `N#C[C@H]1[C@@H](c2ccc(-c3ccccc3F)cc2)[C@H](CO)N1C(=O)c1ccccn1`, the z-score is -3.67 (active).

`O=C(Cc1ccccn1)N[C@H]1CC[C@H](CCNS(=O)(=O)c2cccc(F)c2)O[C@@H]1CO`: the z-score was 0.0602.

Consider `C[C@@H]1CN([C@@H](C)CO)C(=O)c2cc(-c3ccc(C#N)cc3)cnc2O[C@@H]1CN(C)Cc1cccnc1`, for which the z-score was 0.499.

Consider `COc1cccc(S(=O)(=O)Nc2ccc3c(c2)[C@@H]2C[C@H](CC(=O)NC4CCCCC4)O[C@H](CO)[C@@H]2O3)c1`, for which the z-score is 0.0301.

As for `C[C@H]1CN([C@@H](C)CO)S(=O)(=O)c2ccc(C#CC3(O)CCCC3)cc2O[C@@H]1CN(C)C(=O)Nc1cccc(F)c1`, the z-score is -0.533.

Regarding `O=C(c1cccc(F)c1)N1CCCCN2[C@H](CO)[C@H](c3ccc(C#CC4(O)CCCC4)cc3)[C@H]2C1`, the z-score is 0.958.

For `CCC(=O)N1[C@@H](CO)[C@@H]2c3ccccc3N(C(=O)c3cnccn3)C[C@@H]21`, the z-score is 1.18.

Consider `CCC(=O)N1CCCCN2[C@H](C1)[C@@H](c1ccc(/C=C/c3ccccc3)cc1)[C@@H]2CO`, for which the z-score is -7.21 (active).

Consider `O=C(c1ccccc1)N1CC(=O)N2[C@@H](CO)[C@H](c3ccc(C#CCC4CCCC4)cc3)[C@@H]2C1`, for which the z-score was 0.717.

Turning to `CCCC#Cc1ccc([C@H]2[C@H](CO)N3CCCCN(C(=O)c4ccc5c(c4)OCO5)C[C@@H]23)cc1`, the z-score was 1.25.

As for `CCS(=O)(=O)Nc1ccc2c(c1)C(=O)N(C)[C@H]1CC[C@H](CC(=O)N[C@@H]3CCN(Cc4ccccc4)C3)O[C@H]1CO2`, the z-score was -0.74.

As for `O=C(C1CCC1)N1C[C@@H]2N[C@H](C1)C2c1ccc(-c2cncnc2)cc1` (some centres undefined), the z-score is 0.446.

Turning to `COc1ccccc1C#Cc1ccc([C@H]2[C@H](CO)N3CCCCN(C(=O)C4CCC4)C[C@@H]23)cc1`, the z-score is -12.3 (active).

On to `O=S(=O)(Cc1ccccc1)N1CCCCN2[C@@H](CO)[C@H](c3ccc(-c4ccccc4)cc3)[C@@H]2C1`, for which the z-score was 2.58.

For `O=C(C1CC1)N1CCCCN2[C@H](CO)[C@H](c3ccc(-c4cccc(F)c4)cc3)[C@H]2C1`, the z-score is -6.38 (active).

Regarding `CCC(=O)N(C)C[C@H]1[C@H](c2ccc(C3=CCCCC3)cc2)[C@@H](CO)N1C(C)=O`, the z-score was 3.35.

On to `O=C(c1cnccn1)N1CC(=O)N2[C@H](C1)[C@@H](c1ccc(C3=CCCCC3)cc1)[C@@H]2CO`, for which the z-score was 0.336.

For the compound `Cc1ccccc1-c1ccc([C@H]2[C@@H](CO)N3C(=O)CN(C(=O)c4ccncc4)C[C@@H]23)cc1`, the z-score was -3.52 (active).

`CC(C)CC#Cc1ccc([C@H]2[C@@H](CO)N3C(=O)CN(C(=O)CN4CCOCC4)C[C@H]23)cc1`: the z-score was 2.46.

With `O=C(c1ccc(F)cc1)N1CC(=O)N2[C@H](CO)[C@H](c3ccc(-c4ccccc4F)cc3)[C@@H]2C1`, the z-score was 0.797.

On to `COc1cccc(S(=O)(=O)Nc2ccc3c(c2)[C@@H]2C[C@@H](CC(=O)NC4CCCCC4)O[C@H](CO)[C@@H]2O3)c1`, for which the z-score was -0.362.

As for `COCC#Cc1ccc([C@@H]2[C@H]3CN(C(=O)C4CCOCC4)CC(=O)N3[C@H]2CO)cc1`, the z-score was 2.55.

On to `Cc1cccc(-c2ccc([C@@H]3[C@H]4CN(C(=O)c5ccccc5)CC(=O)N4[C@H]3CO)cc2)c1`, for which the z-score was -8.7 (active).

Consider `N#C[C@H]1[C@H](c2ccc(-c3ccccc3)cc2)[C@@H](CO)N1C(=O)Cc1ccccc1`, for which the z-score was 1.03.

For `O=C(CN1CCOCC1)N1CCCCN2[C@H](CO)[C@H](c3ccc(-c4ccccc4)cc3)[C@@H]2C1`, the z-score is -0.341.

For the compound `N#C[C@@H]1[C@@H](c2ccc(-c3ccccc3F)cc2)[C@@H](CO)N1C(=O)C1CC1`, the z-score is -5.9 (active).

With `OC[C@H]1[C@@H](c2ccc(-c3ccccc3F)cc2)[C@@H]2CN(Cc3ccncc3)CCCCN12`, the z-score is -0.42.

With `C[C@H](NC(=O)C[C@@H]1C[C@@H]2c3cc(NS(=O)(=O)c4ccc(F)cc4)ccc3O[C@@H]2[C@@H](CO)O1)c1ccccc1`, the z-score was -0.633.

For the compound `O=C(c1cnccn1)N1CC(=O)N2[C@H](C1)[C@@H](c1ccc(C#CC3CCCCC3)cc1)[C@@H]2CO`, the z-score is 4.43.

With `CCCC#Cc1ccc([C@@H]2[C@H](CO)N3CCCCN(S(=O)(=O)c4ccccc4F)C[C@@H]23)cc1`, the z-score was -4.86 (active).

Turning to `O=C(C1CCCC1)N1[C@@H](CO)[C@@H](c2ccccc2)C12CN(Cc1ccc(F)cc1)C2`, the z-score is 1.26.

On to `Cc1noc(C)c1S(=O)(=O)N(C)C[C@H]1Oc2ccc(N(C)C)cc2C(=O)N([C@H](C)CO)C[C@@H]1C`, for which the z-score is -1.17.

`COc1ccccc1C#Cc1ccc([C@H]2[C@@H](C#N)N(C(=O)C3CCCCC3)[C@@H]2CO)cc1`: the z-score was -7.41 (active).

As to `Cc1cccc(-c2ccc([C@@H]3[C@H](CO)N4CCCCN(Cc5ccncc5)C[C@@H]34)cc2)c1`, the z-score is -5.19 (active).

With `O=C(c1cccc(F)c1)N1CCCCN2[C@@H](CO)[C@H](c3ccc(-c4cncnc4)cc3)[C@@H]2C1`, the z-score is 1.94.

Take `C[C@@H](O)C#Cc1ccc([C@H]2[C@H](CO)N3CCCCN(C(=O)c4ccc5c(c4)OCO5)C[C@@H]23)cc1`: the z-score is -0.442.

As to `COc1ccc(C#Cc2ccc([C@H]3[C@H]4CN(C(=O)c5cccnc5)CC(=O)N4[C@H]3CO)cc2)cc1`, the z-score is -0.5.

On to `O=C(c1cccnc1)N1CC(=O)N2[C@H](CO)[C@H](c3ccc(-c4cccnc4)cc3)[C@@H]2C1`, for which the z-score is 1.98.

Turning to `O=S(=O)(c1ccccc1)N1C[C@@H]2[C@H](c3ccccc31)[C@H](CO)N2Cc1ccccn1`, the z-score is 2.16.

With `COc1ccc2c3c(n(C)c2c1)[C@@H](CO)N(CC1CC1)CC31CCN(C(=O)c2cccc(F)c2)CC1`, the z-score was 0.882.

With `COc1ccccc1NC(=O)N1CC(=O)N2[C@H](CO)[C@H](c3ccc(C#Cc4ccccc4)cc3)[C@H]2C1`, the z-score is -2.66.

For the compound `COc1cccc(C#Cc2ccc([C@@H]3[C@H]4CN(C(=O)Cc5ccccc5)CC(=O)N4[C@H]3CO)cc2)c1`, the z-score is -0.17.

With `CO[C@@H]1CC[C@@H]2CCOc3ccc(C#N)cc3C(=O)N(C)[C@H](C)C(=O)N(C)C[C@@H]1O2`, the z-score was 2.26.

`CC(C)C#Cc1ccc([C@@H]2[C@H]3CN(C(=O)NC(C)C)CCCCN3[C@H]2CO)cc1`: the z-score was 1.

As to `OC[C@@H]1[C@H](c2ccc(C3=CCCC3)cc2)[C@H]2CN(Cc3ccncc3)CCCCN12`, the z-score was 1.19.

In the case of `C[C@H](CO)N1C[C@H](C)[C@H](CN(C)C(=O)Nc2cccc(Cl)c2Cl)OCc2ccccc2-c2ccccc2C1=O`, the z-score was -1.18.

As for `CN(C)CC(=O)N1[C@H](C#N)[C@H](c2ccccc2-c2cccc(C(=O)N(C)C)c2)[C@@H]1CO`, the z-score was 4.1.
